In assay [1] the target is Nuclear respiratory factor 1 (Homo sapiens) (UniProt Q16656). Description: ATG_NRF1_CIS: Attagene CIS-FACTORIAL HepG2 Assay for human Nuclear Respiratory Factor 1 (NRF1) Orphan Gene (AID 2282987). Conditions: HepG2 NRF1 cis-element reporter, Attagene multiplex; actives raise or lower the signal. The gist of the method:
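Transcriptional reporter readout, one component of a 52-endpoint multiplexed HepG2 panel. Exposure 24 h; mRNA detected via RT-PCR and fluorescent capillary electrophoresis; fitting in both directions against DMSO.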

The nature of assay [2]: ATG_NFI_CIS: Attagene CIS-FACTORIAL HepG2 Assay for human Nuclear Factor I (NFI) (AID 2282989). Conditions: HepG2 cis-regulatory reporter, NFI response element transcription; actives raise or lower the signal. The gist of the method: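 Transient MRTU transfection of HepG2 → 24 h chemical dosing → total RNA, oligo(dT) RT → PCR, 6-FAM primer extension, HpaI cut → capillary electrophoresis. Endpoint fitted bidirectionally relative to DMSO.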

Assay [3] deals with Myc proto-oncogene protein (Homo sapiens) (UniProt P01106). Put plainly: ATG_Myc_CIS: Attagene CIS-FACTORIAL HepG2 Assay for human Myelocytomatosis (Myc) Proto-Oncogene Transcription Factor (AID 2282990). Conditions: HepG2, Attagene cis-reporter transcription factor activity; actives raise or lower the signal. The gist of the method: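 HepG2 cells transiently transfected with multiple cis-promoter-driven reporter transcription units, so endogenous TF activity is read. After 24 h compound exposure, reporter mRNA was quantified by RT-PCR, 6-FAM labelling, HpaI digestion and capillary electrophoresis; bidirectional fit versus DMSO.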

Assay [4] in a line: ATG_NF_kB_CIS: Attagene CIS-FACTORIAL HepG2 Assay for human Nuclear Factor Kappa B (NF-kB) (AID 2282991). Conditions: HepG2 Attagene cis-factorial NF-kB reporter mRNA; actives raise or lower the signal. The gist of the method: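 HepG2, transient multi-reporter transfection, cis promoter elements (endogenous TFs). 24 h exposure. Total RNA → RT → PCR → 6-FAM label → HpaI → CE. Gain/loss vs DMSO.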

Assay [5] in a line: ATG_NRF2_ARE_CIS: Attagene CIS-FACTORIAL HepG2 Assay for human Nuclear Factor Erythroid 2 Related Factor 2 (NFR2) response to Antioxidant Response Elements (ARE) (AID 2282992). Conditions: HepG2 Attagene ARE/NRF2 reporter, transcription factor activity; actives raise or lower the signal. The gist of the method: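 Endogenous transcription factor activity read out as reporter transcript levels (RT-PCR plus capillary electrophoresis, fluorescence) in transiently transfected HepG2 cells. Measured at 24 h after dosing; gain or loss of signal fitted versus DMSO.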

Assay [6] can be described thus: ATG_Oct_MLP_CIS: Attagene CIS-FACTORIAL HepG2 Assay for human Octamer-Binding Transcription Factor (Oct) (AID 2282993). Conditions: HepG2 Attagene cis-factorial Oct reporter, mRNA; actives raise or lower the signal. The gist of the method:
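Transient MRTU transfection of HepG2 → 24 h compound treatment → RNA isolation, reverse transcription, PCR → 6-FAM primer extension, HpaI digest → capillary electrophoresis. Activity fitted both directions against DMSO.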

Assay [7] deals with Cellular tumor antigen p53 (Homo sapiens) (UniProt P04637). Put plainly: ATG_p53_CIS: Attagene CIS-FACTORIAL HepG2 Assay for human p53 Transcription Factor (AID 2282994). Conditions: HepG2 p53 cis-element reporter, Attagene mRNA; actives raise or lower the signal. The gist of the method:
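Endogenous p53 activity read in transiently transfected HepG2 from a cis-element-driven reporter transcript after 24 h exposure. RNA reverse-transcribed, PCR-amplified, fluorescently labelled and sized by capillary electrophoresis; gain or loss fitted against DMSO baseline.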

Assay [8] can be described thus: BSK_3C_TissueFactor: BioMAP Diversity Plus: 3C Assay for Tissue Factor Biomarker Activity (AID 2282997). Conditions: BioMAP 3C HUVEC, tissue factor biomarker readout; actives raise or lower the signal. The gist of the method: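 Tissue factor on primary human umbilical vein endothelium was read by ELISA 24 h after dosing, gain or loss relative to DMSO. Cytotoxicity ran alongside via SRB (0.1%, TCA-fixed, 560 nm).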

Assay [9] in a line: BSK_3C_VCAM1: BioMAP Diversity Plus: 3C Assay for Vascular cell adhesion molecule 1 (VCAM1) Biomarker Activity (AID 2282999). Conditions: BioMAP 3C HUVEC, VCAM1 ELISA, cytokine-stimulated; actives raise or lower the signal. The gist of the method: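 Vascular primary endothelium (human umbilical vein) was exposed to chemicals and assayed 24 h later. VCAM-1 levels came from ELISA, with DMSO serving as baseline for bidirectional fitting.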
For orientation: In an ELISA, binding on a coated surface is turned into a signal by an enzyme label.

Assay [10] is described as follows: BSK_4H_Eotaxin3: BioMAP Diversity Plus: 4H Assay for Eotaxin 3 Biomarker Activity (AID 2283000). Conditions: primary human endothelial cells (HUVEC); actives raise or lower the signal. The gist of the method: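 Human umbilical vein endothelial cells (BSK_4H system) dosed with test chemical; Eotaxin-3 (CCL26) measured by ELISA 24 h after dosing. Bidirectional curve fitting relative to DMSO negative control as baseline.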

Read-out in assay [11]: Intercellular Adhesion Molecule 1 (ICAM1), ICAM1 (gene 3383)
Description: BSK_3C_ICAM1: BioMAP Diversity Plus: 3C Assay for Intercellular Adhesion Molecule 1 (ICAM1) Biomarker Activity (AID 2283003). Conditions: primary human endothelial cells (HUVEC); actives raise or lower the signal. The gist of the method: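 Chemicals are dosed onto primary human umbilical vein endothelium (3C system). After 24 h, ICAM-1 is measured by ELISA, and responses are fitted bidirectionally relative to DMSO.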

Assay [12] can be described thus: BSK_3C_Proliferation: Cell Proliferation Assessment in the BioMAP Diversity Plus: 3C Assay (AID 2283006).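 Further: potency may reflect either rise or fall in cell number versus DMSO.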 Conditions: primary human endothelial cells (HUVEC). The gist of the method: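 Cells (human umbilical vein endothelial, sub-confluent) receive test chemical; after 48 h they are fixed in 10% trichloroacetic acid, stained with 0.1% SRB and read at 560 nm. Activity is referenced to DMSO, fitting increases and decreases.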

Assay [13] has as its target Peroxisome proliferator-activated receptor gamma (Homo sapiens) (UniProt P37231). Put plainly: ATG_PPARg_TRANS: Attagene TRANS-FACTORIAL HepG2 Assay for human Peroxisome Proliferator-activated Receptor-gamma (PPARg) (AID 2283007; active means hit-call score of the fitted dose curve at least 0.9, where 1 is the maximum). The gist of the method: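 Multiplexed reporter transcription units in HepG2, 24 h dosing, reporter transcripts quantified by fluorescent RT-PCR and capillary electrophoresis. Increase over DMSO scored.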

Assay [14] deals with Nuclear receptor subfamily 1 group I member 2 (Homo sapiens) (UniProt O75469). Put plainly: ATG_PXR_TRANS: Attagene TRANS-FACTORIAL HepG2 Assay for human Pregnane X Receptor (PXR) (AID 2283008; active means hit-call score of the fitted dose curve at least 0.9, where 1 is the maximum). The gist of the method: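 Transactivation by exogenous PXR–GAL4 fusion measured as reporter transcript induction after 24 h compound treatment of transfected human HepG2 cells. Read-out via RT-PCR and capillary electrophoresis of labelled fragments, fitted upward relative to DMSO.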

The target in assay [15] is human Retinoic Acid Receptor gamma (RARg), RARG (gene 5916) (UniProt P13631). Description: ATG_RARg_TRANS: Attagene TRANS-FACTORIAL HepG2 Assay for human Retinoic Acid Receptor gamma (RARg) (AID 2283009; active means hit-call score of the fitted dose curve at least 0.9, where 1 is the maximum). The gist of the method:
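TRANS format measured activity of exogenous NR-GAL4 fusion (RARg) in transfected HepG2 liver cells after 24 h dosing. Induced reporter RNA was detected by RT-PCR/capillary electrophoresis fluorescence, analysed in the positive direction against DMSO.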

Assay [16] deals with human Peroxisome Proliferator-activated Receptor alpha (PPARa), PPARA (gene 5465) (UniProt Q07869). Description: ATG_PPARa_TRANS: Attagene TRANS-FACTORIAL HepG2 Assay for human Peroxisome Proliferator-activated Receptor alpha (PPARa) (AID 2283001; active means hit-call score of the fitted dose curve at least 0.9, where 1 is the maximum;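 on AC50: potency for gain of reporter signal over DMSO so agonist or activator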). The gist of the method: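 Cells (HepG2) are transfected with multiple reporter transcription units, exposed to chemical for 24 h, then total RNA is reverse-transcribed and amplified. Labelled products are quantified by capillary electrophoresis; induction is referenced to DMSO.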

The target of assay [17] is human Peroxisome Proliferator-activated Receptor delta (PPARd), PPARD (gene 5467) (UniProt Q03181). Description: ATG_PPARd_TRANS: Attagene TRANS-FACTORIAL HepG2 Assay for human Peroxisome Proliferator-activated Receptor delta (PPARd) (AID 2283002; active means hit-call score of the fitted dose curve at least 0.9, where 1 is the maximum). The gist of the method:
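HepG2 cells transiently transfected with multiplexed GAL4-UAS reporter units and exogenous chimeric NR-Gal4 proteins; 24 h compound exposure. Reporter mRNA measured by RT-PCR, 6-FAM labelling, HpaI digestion and capillary electrophoresis; gain of signal versus DMSO.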

Assay [18] has as its target human Retinoic Acid Receptor beta (RARb), RARB (gene 5915) (UniProt P10826). Description: ATG_RARb_TRANS: Attagene TRANS-FACTORIAL HepG2 Assay for human Retinoic Acid Receptor beta (AID 2283004; active means hit-call score of the fitted dose curve at least 0.9, where 1 is the maximum). The gist of the method:
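Induction of reporter mRNA from a chimeric RARb-Gal4 construct was measured by RT-PCR, FAM labelling, HpaI digestion and capillary electrophoresis. Measurements followed 24 h compound treatment of transiently transfected human HepG2 liver cells, with DMSO as baseline.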

Assay [19] addresses Retinoic acid receptor alpha (Homo sapiens) (UniProt P10276). Put plainly: ATG_RARa_TRANS: Attagene TRANS-FACTORIAL HepG2 Assay for human Retinoic Acid Receptor alpha (RARa) (AID 2283005; active means hit-call score of the fitted dose curve at least 0.9, where 1 is the maximum). The gist of the method:
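HepG2 cells transiently transfected with multiple reporter units expressing chimeric RARα-GAL4 fusion, with GAL4-UAS-driven reporters. After 24 h compound exposure, reporter mRNA induction quantified by RT-PCR and capillary electrophoresis with fluorescent labeling; gain-of-signal fitted relative to DMSO control.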

Several values for one entry are separate records, joined by “and”; a condition that tells them apart may be missing. Equal entries are not always repeated. Inconclusive results are not listed. Activity calls are given as the source filed them. How the source made its calls, unless noted: active means hit-call score of the fitted dose curve at least 0.9, where 1 is the maximum; inactive means score below 0.9.

Broadly, the AC50 is the midpoint of the concentration-response curve, whichever way the signal moves.

Sequence of human Peroxisome Proliferator-activated Receptor delta (PPARd), PPARD (gene 5467) (Q03181 whole entry, looked up, the tested form may be a part): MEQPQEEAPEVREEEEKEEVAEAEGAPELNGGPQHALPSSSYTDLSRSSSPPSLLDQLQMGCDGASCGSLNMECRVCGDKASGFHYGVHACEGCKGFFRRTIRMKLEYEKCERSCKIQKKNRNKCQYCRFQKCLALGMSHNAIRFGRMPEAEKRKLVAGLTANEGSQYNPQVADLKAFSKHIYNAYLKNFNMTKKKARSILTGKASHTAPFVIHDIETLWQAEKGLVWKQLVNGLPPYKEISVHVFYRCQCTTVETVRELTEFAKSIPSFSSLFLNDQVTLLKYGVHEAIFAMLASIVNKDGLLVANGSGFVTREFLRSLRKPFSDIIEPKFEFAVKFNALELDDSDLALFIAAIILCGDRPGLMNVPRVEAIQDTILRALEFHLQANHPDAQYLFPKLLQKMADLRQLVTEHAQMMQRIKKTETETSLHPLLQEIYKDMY
Sequence of Myc proto-oncogene protein (Homo sapiens) (P01106 whole entry, looked up): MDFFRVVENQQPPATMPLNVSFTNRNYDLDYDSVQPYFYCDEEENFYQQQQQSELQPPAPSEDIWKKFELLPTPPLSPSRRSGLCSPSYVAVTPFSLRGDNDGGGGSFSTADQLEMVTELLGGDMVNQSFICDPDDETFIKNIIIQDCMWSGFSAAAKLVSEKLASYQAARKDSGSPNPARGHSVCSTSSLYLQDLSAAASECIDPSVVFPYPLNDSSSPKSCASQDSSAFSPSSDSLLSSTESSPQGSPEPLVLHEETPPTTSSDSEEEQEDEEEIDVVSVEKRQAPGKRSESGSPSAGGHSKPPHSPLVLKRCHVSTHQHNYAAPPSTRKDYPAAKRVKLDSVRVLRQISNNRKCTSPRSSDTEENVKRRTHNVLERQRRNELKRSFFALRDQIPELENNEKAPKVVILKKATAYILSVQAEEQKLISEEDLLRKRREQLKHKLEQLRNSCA
Sequence of Nuclear receptor subfamily 1 group I member 2 (Homo sapiens) (O75469 whole entry, looked up, the tested form may be a part): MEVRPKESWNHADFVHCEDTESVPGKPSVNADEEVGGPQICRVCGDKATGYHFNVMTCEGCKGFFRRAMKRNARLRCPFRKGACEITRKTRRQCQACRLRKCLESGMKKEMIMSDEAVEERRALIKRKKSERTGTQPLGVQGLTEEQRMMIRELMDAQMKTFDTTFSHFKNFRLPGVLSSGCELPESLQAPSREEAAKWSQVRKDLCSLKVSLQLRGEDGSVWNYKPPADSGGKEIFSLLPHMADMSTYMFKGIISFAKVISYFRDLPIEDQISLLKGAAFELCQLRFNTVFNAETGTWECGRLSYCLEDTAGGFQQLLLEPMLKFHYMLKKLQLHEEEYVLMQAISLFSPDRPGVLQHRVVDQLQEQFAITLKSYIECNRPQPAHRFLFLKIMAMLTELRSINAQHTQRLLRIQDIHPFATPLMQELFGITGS
Sequence of Nuclear respiratory factor 1 (Homo sapiens) (Q16656 whole entry, looked up): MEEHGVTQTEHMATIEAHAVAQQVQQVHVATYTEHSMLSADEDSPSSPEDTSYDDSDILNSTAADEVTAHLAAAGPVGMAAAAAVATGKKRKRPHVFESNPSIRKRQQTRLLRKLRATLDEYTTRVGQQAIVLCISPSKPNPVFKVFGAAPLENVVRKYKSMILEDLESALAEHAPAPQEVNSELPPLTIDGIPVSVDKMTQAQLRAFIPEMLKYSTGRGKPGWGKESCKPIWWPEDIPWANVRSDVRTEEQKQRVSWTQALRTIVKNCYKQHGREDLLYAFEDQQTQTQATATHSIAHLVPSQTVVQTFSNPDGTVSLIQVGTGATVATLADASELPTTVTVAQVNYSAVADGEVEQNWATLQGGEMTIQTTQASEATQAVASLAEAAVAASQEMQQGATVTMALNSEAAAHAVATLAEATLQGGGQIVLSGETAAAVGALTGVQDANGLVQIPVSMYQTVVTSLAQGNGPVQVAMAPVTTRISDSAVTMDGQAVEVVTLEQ
Sequence of human Retinoic Acid Receptor gamma (RARg), RARG (gene 5916) (P13631 whole entry, looked up, the tested form may be a part): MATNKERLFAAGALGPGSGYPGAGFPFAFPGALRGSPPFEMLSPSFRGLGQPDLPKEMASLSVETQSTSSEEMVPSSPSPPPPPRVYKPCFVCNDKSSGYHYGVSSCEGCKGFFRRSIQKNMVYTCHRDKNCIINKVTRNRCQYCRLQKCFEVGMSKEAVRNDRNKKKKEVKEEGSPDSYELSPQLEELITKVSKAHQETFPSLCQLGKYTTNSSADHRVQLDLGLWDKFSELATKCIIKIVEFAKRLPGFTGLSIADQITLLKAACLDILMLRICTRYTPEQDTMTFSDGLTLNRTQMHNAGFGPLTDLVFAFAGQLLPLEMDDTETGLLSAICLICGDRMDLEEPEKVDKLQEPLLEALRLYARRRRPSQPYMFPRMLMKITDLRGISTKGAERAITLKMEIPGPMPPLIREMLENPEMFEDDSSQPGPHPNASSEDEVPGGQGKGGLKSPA
Sequence of human Retinoic Acid Receptor beta (RARb), RARB (gene 5915) (P10826 whole entry, looked up, the tested form may be a part): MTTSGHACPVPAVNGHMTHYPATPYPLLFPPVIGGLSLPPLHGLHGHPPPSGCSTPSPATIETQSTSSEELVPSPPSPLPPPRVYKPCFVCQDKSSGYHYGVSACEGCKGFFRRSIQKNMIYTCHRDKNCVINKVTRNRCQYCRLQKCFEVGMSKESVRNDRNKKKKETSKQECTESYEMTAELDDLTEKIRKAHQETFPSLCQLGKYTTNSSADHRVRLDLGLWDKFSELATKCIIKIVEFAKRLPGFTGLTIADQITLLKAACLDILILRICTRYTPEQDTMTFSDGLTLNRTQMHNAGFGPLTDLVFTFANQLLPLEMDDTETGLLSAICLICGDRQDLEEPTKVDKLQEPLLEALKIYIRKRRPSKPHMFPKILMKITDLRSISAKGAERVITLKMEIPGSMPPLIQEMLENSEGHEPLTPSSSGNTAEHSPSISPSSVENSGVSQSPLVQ
Sequence of Cellular tumor antigen p53 (Homo sapiens) (P04637 whole entry, looked up): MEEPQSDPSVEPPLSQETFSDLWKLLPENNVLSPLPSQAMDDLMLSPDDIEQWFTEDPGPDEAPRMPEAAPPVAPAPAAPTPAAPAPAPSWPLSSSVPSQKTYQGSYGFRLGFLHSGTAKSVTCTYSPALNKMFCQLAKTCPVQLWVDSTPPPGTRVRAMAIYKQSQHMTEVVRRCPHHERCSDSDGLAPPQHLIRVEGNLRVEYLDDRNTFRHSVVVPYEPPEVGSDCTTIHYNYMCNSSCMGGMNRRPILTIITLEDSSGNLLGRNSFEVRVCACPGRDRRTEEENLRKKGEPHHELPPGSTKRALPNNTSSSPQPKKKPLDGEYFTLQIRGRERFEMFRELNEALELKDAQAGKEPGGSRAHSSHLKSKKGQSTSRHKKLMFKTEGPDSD
Sequence of Peroxisome proliferator-activated receptor gamma (Homo sapiens) (P37231 whole entry, looked up): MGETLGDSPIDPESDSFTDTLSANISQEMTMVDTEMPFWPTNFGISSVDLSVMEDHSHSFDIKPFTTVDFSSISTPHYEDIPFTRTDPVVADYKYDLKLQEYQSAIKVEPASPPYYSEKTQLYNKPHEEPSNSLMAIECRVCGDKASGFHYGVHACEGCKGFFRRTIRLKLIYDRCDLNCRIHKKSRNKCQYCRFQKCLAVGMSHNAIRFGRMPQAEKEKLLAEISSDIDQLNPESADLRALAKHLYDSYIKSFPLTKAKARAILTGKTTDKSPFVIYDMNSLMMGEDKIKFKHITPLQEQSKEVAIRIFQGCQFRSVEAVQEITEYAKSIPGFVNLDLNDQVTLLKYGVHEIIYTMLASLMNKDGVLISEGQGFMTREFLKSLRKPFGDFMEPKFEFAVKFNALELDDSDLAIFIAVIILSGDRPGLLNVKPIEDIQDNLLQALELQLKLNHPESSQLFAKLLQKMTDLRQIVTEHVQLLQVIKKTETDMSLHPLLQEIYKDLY
Sequence of human Peroxisome Proliferator-activated Receptor alpha (PPARa), PPARA (gene 5465) (Q07869 whole entry, looked up): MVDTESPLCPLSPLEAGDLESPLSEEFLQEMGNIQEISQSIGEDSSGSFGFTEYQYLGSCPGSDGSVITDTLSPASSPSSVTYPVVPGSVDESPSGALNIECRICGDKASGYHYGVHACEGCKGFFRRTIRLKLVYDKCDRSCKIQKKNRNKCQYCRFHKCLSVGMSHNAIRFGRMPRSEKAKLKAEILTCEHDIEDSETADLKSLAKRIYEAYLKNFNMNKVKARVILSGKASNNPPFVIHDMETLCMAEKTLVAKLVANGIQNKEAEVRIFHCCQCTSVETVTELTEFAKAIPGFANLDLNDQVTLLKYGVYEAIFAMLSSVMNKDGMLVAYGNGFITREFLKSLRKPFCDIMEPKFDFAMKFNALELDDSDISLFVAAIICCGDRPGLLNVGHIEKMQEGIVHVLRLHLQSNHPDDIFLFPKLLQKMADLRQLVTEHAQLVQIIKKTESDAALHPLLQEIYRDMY
Sequence of Retinoic acid receptor alpha (Homo sapiens) (P10276 whole entry, looked up, the tested form may be a part): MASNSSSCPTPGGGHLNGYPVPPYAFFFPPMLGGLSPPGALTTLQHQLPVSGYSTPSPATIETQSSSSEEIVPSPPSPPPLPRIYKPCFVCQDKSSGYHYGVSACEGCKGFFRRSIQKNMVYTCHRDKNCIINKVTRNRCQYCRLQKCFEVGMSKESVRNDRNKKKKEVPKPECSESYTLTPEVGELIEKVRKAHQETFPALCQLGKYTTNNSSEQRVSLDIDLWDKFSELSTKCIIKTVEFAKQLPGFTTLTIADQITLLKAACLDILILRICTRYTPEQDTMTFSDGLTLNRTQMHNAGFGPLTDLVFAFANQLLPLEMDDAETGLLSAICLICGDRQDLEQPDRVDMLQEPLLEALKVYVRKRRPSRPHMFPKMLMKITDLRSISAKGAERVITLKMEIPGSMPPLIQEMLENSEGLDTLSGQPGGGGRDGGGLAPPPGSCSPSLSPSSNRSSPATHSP

Take `C=CC(=O)OCC(F)(F)C(F)(F)C(F)(F)COC(=O)C=C`: the call in [1], in assay [2], in [3], in assay [14] and in assay [15] was inactive. Also, the AC50 in assay [4] was 15.9 µM (active); in [5] it was 12.7 µM (active); in assay [6], 10.9 µM (active); in assay [7], 78.8 µM (active); in [8] it was 23.3 µM (active) and 14.6 µM (active); in assay [9], 15.6 µM (active) and 20.5 µM (active). Also, the concentration at half-maximal activity (AC50) in assay [10] is 9.89 µM (active) and 8.33 µM (active); in [11] it was 46.5 µM (active); in [12], 8.32 µM (active) and 9.46 µM (active); in [13], 2.69 µM (active).

On to `CC1=CCC2C(=O)OC(=O)C2C1` (centres undefined), for which the outcome in assay [1], in assay [2], in assay [3], in [4], in assay [5] and in [6] was inactive. The compound was classed as inactive in [7], in assay [16] and in assay [15].

Regarding `CCCCCCCC/C=C\CCCCCCCC(=O)N(C)CC(=O)O`, the result in assay [1], in assay [2], in [3], in [4], in assay [5] and in [6] was inactive. Further, the compound was called inactive in [7], in [17], in assay [18], in [19], in assay [14] and in assay [15]. The AC50 in [16] is 2.02 µM (active); in assay [13], 5.36 µM (active).

For the compound `C#CC(O)CCC` (centres undefined), the compound was called inactive in assay [1], in [3], in assay [4], in assay [5], in assay [6] and in [7]. In addition, the compound was classed as inactive in assay [18], in assay [13] and in assay [14].

`CC(C)(C)C(=O)C1C(=O)c2ccccc2C1=O`: the compound was called inactive in [1], in [3], in [4], in assay [7], in assay [16] and in [17]. In addition, the call in assay [18], in [19] and in [15] was inactive. In addition, the AC50 in assay [5] is 31.5 µM (active); in assay [6], 63.1 µM (active); in assay [13], 28 µM (active); in [14], 22.4 µM (active).

Regarding `CCOC(=O)CCC(C)=O`, the call in [1], in [3], in assay [4], in assay [5], in [6] and in [7] was inactive. Further, the outcome in assay [16], in assay [17] and in assay [14] was inactive.

(Values after PubChem BioAssay (EPA / NIEHS).)
